Results as given in PubChem BioAssay AID2284124 (EPA ToxCast).
Calls of active or inactive are those of the source. How the source made its calls: active means hit-call score of the fitted dose curve at least 0.9, where 1 is the maximum; inactive means score below 0.9.

System: guinea pig Atrial Natriuretic Factor (ANF, Non-Selective), gene 100135578
Assay: ERF_TW_GPCR_gANPA: Eurofins (ERF) Binding Assay for guinea pig Atrial Natriuretic Factor (ANF, Non-Selective)
Procedure: ERF_TW_GPCR_gANPA is a biochemical, single-readout assay that uses extracted gene-proteins in a cell-free assay. Measurements were taken 1 hour after chemical dosing in a 96-well plate. See Atrial Natriuretic Factor (ANF, Non-Selective) Guinea Pig Binding Assay, Panlabs.ERF_TW_GPCR_gANPA is an assay component calculated from the ERF_TW_GPCR_gANPA assay. It is designed to measure radioligand binding using a type of binding reporter as detected by scintillation counting with radiometry technology.Data from the assay component ERF_TW_GPCR_gANPA was analyzed at the assay endpoint, ERF_TW_GPCR_gANPA, in the positive analysis fitting direction relative to DMSO as the negative control and baseline of activity. Using a type of binding reporter, loss-of-signal activity can be used to understand changes in binding as they relate to gene ANPA. To generalize the intended target to other relatable targets, this assay endpoint is annotated to the gpcr intended target family, where the subfamily is guanylyl cyclase.
This assay measures binding of Atrial Natriuretic Peptide to sites associated with the ANF. Guinea pig striatal membranes are prepared in Tris-HCl buffer pH 7.4. A 24 ug aliquot of membrane is incubated with 16 pM Atrial Natriuretic Peptide for 60 minutes at 4C. Non-specific binding is estimated in the presence of 0.1 uM ANF.

Row | Compound | outcome
1 | O=C(/C=C/c1ccc(O)cc1)CC(=O)/C=C/c1ccc(O)cc1 | inactive
